Sampled rows, rich in hits. Any-hit rate of the full collection: about 3.6%.
mHTT-CaM PPI inh – mutant huntingtin-calmodulin interaction inhibitors – biochemical, AlphaScreen, primary screen; P42858; AlphaScreen His-mHTT/GST-CaM binding, luminescence; AID 1671202, 2021; inhibition, % at 15 µM; hit rate 3.6% among 190,000
Pf apPOL block – Pf-apPOL inhibitors, biochemical, fluorescence. Plasmodium falciparum apicoplast DNA polymerase (apPOL). hit rate 0.25% among 210,000. Recombinant Pf-apPOL, molecular beacon fluorescence, 1.5 h. inhibition, % at 10 µM. AID 1794808, 2022
Hits are given with their value; i = inactive; nt = no result shown; + = active, no number. Rule as the data show it: active = inhibition above about 50%; inactive = the rest.

SMILES | mHTT-CaM PPI inh | Pf apPOL block
CCNc1cc(N2CCCC(CCC(=O)N3CCCCC3)C2)ncn1 (centres undefined) | i | i
Cc1cc(C)c(S(=O)(=O)NCCC2CCN(C(=O)c3ccc(F)cc3)CC2)cc1C | 56 | i
CC(=O)Nc1ccc(NC(=O)CCc2c[nH]c3ccccc23)cc1 | i | i
Cc1ccc(NC(=O)Nc2ccc(Cl)cc2Cl)nc1 | i | i
COc1ccc(C(=O)N2CC(=O)Nc3ccc(Cl)cc3C2c2ccc(F)cc2)cc1OC (centres undefined) | 71 | i
O=S(=O)(Nc1ccc(Nc2ccccc2)cc1)c1ccccc1 | 88 | i
c1coc(C2Oc3ccccc3C3CC(c4cccs4)=NN32)c1 (centres undefined) | 92.0 | i
N#CC1=C(N)C(C#N)(C#N)C(c2ccc(O)cc2)C2CCCC=C12 (centres undefined) | i | i
COc1ccccc1CN1CCc2nc(Nc3ccc4c(c3)OCCO4)ncc2C1 | i | i
CC1=CCN(S(=O)(=O)c2ccccc2)S(NS(=O)(=O)c2ccccc2)=C1 (centres undefined) | i | i
O=C(Cn1cnc2c(-c3ccc(Cl)cc3)csc2c1=O)Nc1ccccc1 | i | i
Cc1ccc2c(c1)C(=O)NC1(CCN(C(=O)NC3CCCCC3)CC1)N2C | i | i
O=C(NCC(O)c1ccc(C(F)(F)F)cc1)C(c1ccccc1)c1ccccc1 (centres undefined) | 86.2 | i
Cc1nc2c(C(=O)NC3CCCC3)c[nH]n2c(=O)c1Cc1ccc(Cl)cc1 | 55 | i
O=[N+]([O-])c1ccc(O)c(C2=NNC(c3ccc(Cl)cc3)C2)c1 (centres undefined) | 55 | i
Cn1cc(-c2nc(C(=O)NCc3ccc(F)cc3Cl)cs2)c2cccnc21 | i | i
Cn1c(Cl)cnc1C1CC(c2cc(Cl)ccc2O)=NN1 (centres undefined) | 67 | i
COc1cccc(CNc2cc(C)ccc2C)c1 | i | i
COc1ccc(OC)c(NC(=O)Cc2ccc(OC)c(OC)c2)c1 | i | 86
COc1ccc(CNC(=O)c2nc(-c3ccc(C)cc3)n3c2CCCCC3)cc1 | 54 | i
CCCC1CCC2(CCCN2CCOC(=O)Nc2ccc(Br)cc2)CC1 (centres undefined) | 95.9 | i
O=C1CCCC2=C1C(c1cccc(Cl)c1)C1C(=O)c3ccccc3C1=N2 (centres undefined) | i | i
O=C1Nc2ccc(Br)cc2/C1=C/c1ccc(O)c(O)c1 | 96 | i
Cc1cc(C)cc(OCCNC(=O)COc2ccc3c(c2)OCO3)c1 | i | i
O=C(NCC(=O)N1CCCc2ccccc21)c1cc2ccccc2oc1=O | i | i
SMILES | mHTT-CaM PPI inh | Pf apPOL block
CNC(=O)c1cc2c(=O)n3cc(C)ccc3nc2n(Cc2ccco2)c1=N | i | i
CCOc1ccccc1C1N(c2ccc(Cl)cc2)C(=O)C2CCCN21 (centres undefined) | 50.6 | i
CCOc1ccccc1NC(=O)c1c(NCc2ccccn2)sc2c1CCC(C)C2 (centres undefined) | i | i
CCOc1ccc(NC(=O)N2CCC3(CC2)c2cccn2-c2ccc(C)cc2N3CC)cc1 | 51.7 | i
N#Cc1c(N2CCOCC2)nsc1-c1ccccc1Cl | nt | i
COCCNC(=O)C1CCN(Cc2cc(OC)c(OC)c(OC)c2)CC1 | i | i
COc1ccc(Cl)cc1-c1nc(C=Nc2ccc(Br)cc2)c(O)o1 | i | i
COc1ccc(CCNC(=O)CCN2N=C(c3ccccc3)CCC2=O)cc1OC | i | i
O=C(Nc1cccc(Cl)c1)c1nn2c(c1Cl)NC(c1cccs1)CC2C(F)(F)F (centres undefined) | i | i
CC(C)(C)CC(C)(C)c1ccc(OCC(O)C[N+]2(C)CCCC2)cc1 (centres undefined) | i | i
O=C(c1ccc(Br)cc1)N1CCN(c2nc(CN3CCCCC3)cs2)CC1 | i | i
COc1cccc2cc(-c3nc4ccccc4[nH]3)c(=N)oc12 | i | 75
COc1ccc(C(C#N)N2N=C(c3ccccc3)CC2c2ccccc2)cc1OC (centres undefined) | 79.0 | i
COc1cc(OC)c2ccc(=O)oc2c1C(CCN1CCCC(C)C1)c1ccc2c(c1)OCO2 (centres undefined) | i | i
Cc1nc(C(=O)NC2CCCC2)c(C)n1C1CCN(S(C)(=O)=O)CC1 | i | i
c1ccc2c3c([nH]c2c1)CCCCCC3 | nt | i
CCN1C(=O)NC(=O)/C(=C/c2cn(CCOc3ccccc3C)c3ccccc23)C1=O | 61.0 | i
CCNC(=O)C1Cc2ccccc2N2CCN(c3cc(Cl)ccc3OC)CC12 (centres undefined) | i | i
COc1ccc(NC(=O)CN2CCC3(CC2)N=C(c2ccc(C)cc2)C(=O)N3)c(OC)c1 | i | i
CC(=O)N1CCc2cc(Br)cc(S(=O)(=O)NCCc3ccc(C)cc3)c21 | i | i
CCC(C)(Nc1ccc(N(C)C)cc1)c1nnnn1-c1c(C)cccc1C (centres undefined) | 55 | i
O=C(Nc1c2c(nn1-c1ccc([N+](=O)[O-])cc1)CSC2)c1ccc([N+](=O)[O-])cc1 | i | i
COc1ccc(-n2nc3c(c2NC(=O)/C=C/c2ccco2)CSC3)cc1 | 77.0 | i
O=C1/C(=C/c2ccc(-c3ccc([N+](=O)[O-])cc3)o2)C=C(c2ccccc2)N1c1cccnc1 | 65 | i
COCCN=C1Nc2ccccc2CNC12CCN(S(=O)(=O)c1ccccc1Cl)C2 (centres undefined) | i | i
SMILES | mHTT-CaM PPI inh | Pf apPOL block
COc1ccc(/C=C2\C(C)=C(C#N)c3nc(N)c(C#N)c(C)c32)cc1OC | i | i
COc1cc(OC)c2ccc(=O)oc2c1C(CCN1CCCC1)c1ccc2c(c1)OCO2 (centres undefined) | i | i
COc1ccc(-c2nnc(NC(=O)CS(=O)(=O)c3ccc(F)cc3)o2)c(OC)c1 | i | i
Cc1ccccc1-n1nc2c(c1NC(=O)c1ccccc1[N+](=O)[O-])CSC2 | i | i
O=C(NCCc1c[nH]c2ccccc12)C(=O)NCCc1c[nH]c2ccccc12 | i | i
CCN1C(=O)c2cccnc2Sc2cc(C(=O)N3CCC(C)CC3)ccc21 | i | i
COc1cccc(-n2nc(C(=O)N(C)c3cc(Cl)ccc3C)c3ccccc3c2=O)c1 | i | i
COc1ccc(-c2nnc(N3CCC(C(=O)NC(C)C)CC3)o2)cc1 | i | i
O=C(Cc1cccs1)N1CCCC(c2ccnc(Nc3cccc(F)c3)n2)C1 (centres undefined) | 75 | i
CC(=O)NC(c1cccc([N+](=O)[O-])c1)c1ccc2cccnc2c1O (centres undefined) | 100 | i
CCC1(C)Oc2ccccc2C2CC(c3ccccc3)=NN21 (centres undefined) | i | i
COc1cccc(NC(=O)C2CCCN(S(=O)(=O)c3ccc(C)cc3)C2)c1 (centres undefined) | i | i
Oc1ccc2ccccc2c1C(c1cccs1)N1CCCCC1 (centres undefined) | nt | i
CC(=O)Nc1nc(N)n(-c2ccccc2)n1 | i | i
COc1cccc(C(=O)N2CCc3c(nc4cc(-c5ccccc5)[nH]n4c3=O)C2)c1OC | 65.9 | i
COc1ccc2c(c1)c(CN1CCC(c3n[nH]c(C)n3)CC1)cn2C | i | i
O=C(CSc1nnnn1-c1ccc(Cl)cc1)N1CCCCC1 | i | i
Cc1cc(C)cc(NC(=O)C2CCCN(c3nnc4ccccn34)C2)c1 (centres undefined) | i | i
NS(=O)(=O)c1ccc(NC(=O)c2ccc(F)cc2)cc1 | i | i
COc1cccc2c1OC1(C)CC2NC(=O)N1c1cccc(C(=O)NCCc2ccccc2)c1 (centres undefined) | i | i
O=C(O)CCC(=O)N1N=C(c2ccc([N+](=O)[O-])cc2)CC1c1ccc(Br)cc1 (centres undefined) | i | i
N#Cc1nc(COc2ccc(Br)cc2)oc1N1CCC(C(N)=O)CC1 | i | i
Cc1sc2ccc(O)cc2[n+]1CCCS(=O)(=O)[O-] | i | nt
CCN(CC)C(=O)C1CCN(c2nc3ccc(-c4cccs4)nc3s2)CC1 | 64 | i
Cc1cc(NC(=O)c2ccccc2)ccc1NC(=O)c1ccccc1 | i | i

Assay outcomes: PubChem BioAssay, University of Kansas High Throughput Screening Laboratory
